Screens as filed in PubChem BioAssay.
Beta apoptosis = inhibitors of cytokine-induced beta cell apoptosis, primary screen, luminescence | INS-1E cytokine-induced death, ATP luminescence, 48 h; percent of positive-control rescue, neutral wells zero | protection from apoptosis, % (test concentration not listed) | actives 0.8% (n = 300,000);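 active = Every replicate reaches about 75%, or at least half do and their mean reaches it too, limit read from the data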;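 note: 0% = cytokine-treated negative control wells and 100% = positive control rescue; higher means more ATP so stronger rescue from cytokine killing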
PP5 primary = PP5 phosphatase inhibitors, primary screen, biochemical, fluorescence; Serine/threonine-protein phosphatase 5 (Homo sapiens), P53041; purified PP5c, OMFP substrate fluorescence; inhibition, % at 6.7 µM; actives 0.18% (n = 320,000); AID 1987, 2009;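 active = inhibition above the campaign's mean inhibition across all tested compounds plus 3 SD, cut at about 9.5% in these data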;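 note: 0% = DMSO only and 100% = 100 µM cantharidin control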
Calb FLC = C. albicans growth inhibition with fluconazole, primary screen, CaCi-2 strain, Alamar Blue fluorescence; growth inhibition, % (concentration not given with the values); actives 0.57% (n = 300,000); AID 1979, 2009; C. albicans CaCi-2 (fluconazole-resistant clinical isolate) + fluconazole, 48 h;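 active = growth inhibition above about 58% in most replicates, limit read from the data, passing the limit was not always enough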;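 note: all wells also contain fluconazole at 8 µg/ml as a sub-toxic cotreatment; 0% = median of DMSO wells and 100% = median of geldanamycin control wells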
Mdm2 MdmX PPI = inhibitors of human Mdm2-MdmX association, primary screen, cell-based, luminescence, split luciferase, SaOS-2, uHTS | SaOS-2 split-luciferase Mdm2/MdmX complementation | inhibition, % at 8 µM | actives 3% (n = 330,000) | AID 485346, 2010;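 active = inhibition of at least 50% at 8 µM in the primary screen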
Target sequence (O15151 whole entry, looked up): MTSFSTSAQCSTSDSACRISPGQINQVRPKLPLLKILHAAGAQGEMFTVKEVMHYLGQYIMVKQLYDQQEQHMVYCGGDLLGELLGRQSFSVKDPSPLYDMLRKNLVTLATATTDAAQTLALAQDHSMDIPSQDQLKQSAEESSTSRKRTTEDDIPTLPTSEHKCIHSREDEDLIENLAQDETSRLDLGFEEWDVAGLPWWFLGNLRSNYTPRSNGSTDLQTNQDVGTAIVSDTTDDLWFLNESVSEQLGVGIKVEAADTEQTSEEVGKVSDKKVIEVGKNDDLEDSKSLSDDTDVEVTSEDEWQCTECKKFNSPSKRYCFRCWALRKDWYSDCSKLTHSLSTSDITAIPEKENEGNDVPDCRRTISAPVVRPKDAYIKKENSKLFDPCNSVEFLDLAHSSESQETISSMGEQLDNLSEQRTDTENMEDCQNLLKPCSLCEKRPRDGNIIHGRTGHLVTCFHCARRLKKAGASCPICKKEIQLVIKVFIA
Target sequence (Q00987 whole entry, looked up): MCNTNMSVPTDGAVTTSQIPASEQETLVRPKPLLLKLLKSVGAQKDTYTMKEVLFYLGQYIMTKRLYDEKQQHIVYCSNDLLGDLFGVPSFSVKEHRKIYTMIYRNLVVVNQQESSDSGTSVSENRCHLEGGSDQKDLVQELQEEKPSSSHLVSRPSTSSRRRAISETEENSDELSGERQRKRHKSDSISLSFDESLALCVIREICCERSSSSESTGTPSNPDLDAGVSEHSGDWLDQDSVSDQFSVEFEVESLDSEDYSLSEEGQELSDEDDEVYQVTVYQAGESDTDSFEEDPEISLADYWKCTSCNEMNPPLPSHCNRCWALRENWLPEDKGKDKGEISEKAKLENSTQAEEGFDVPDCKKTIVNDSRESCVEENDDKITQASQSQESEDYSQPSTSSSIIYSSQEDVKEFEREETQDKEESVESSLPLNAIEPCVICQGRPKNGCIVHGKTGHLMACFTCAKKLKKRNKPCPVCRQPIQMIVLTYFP
PP1 inh = PP1-alpha phosphatase inhibitors, primary screen, counter-screen for PP5 inhibitor project, biochemical, fluorescence, OMFP substrate, single point; purified PP1alpha; inhibition, % at 6.7 µM; actives 0.9% (n = 320,000); AID 2235, 2010;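 active = inhibition above the mean inhibition of all tested compounds plus 3 SD, computed separately for each screening campaign, cut at about 15% in these data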
CSC inhib = cancer stem cell viability inhibitors, primary screen, luminescence. AID 2717, 2010. actives 1.1% (n = 300,000). inhibition, % at 7.5 µM. cancer stem cell-like cells viability; in the data active = inhibition above about 75%; tested in HMLE shEcad cells
Mdm2 MdmX conf = Mdm2-MdmX complex disruptors, retested hits, confirmation, luminescence, single concentration; shares compounds with Mdm2 MdmX PPI; Mdm2-MdmX binding, luminescent assay; inhibition, % at 8 µM; actives 55% (n = 10,000); in the data active = inhibition above about 40%
Full FLuc ctr = full-length luciferase signal inhibition, confirmation, counter-screen for Mdm2/MdmX interaction inhibitor project, cell-based, single concentration, SaOS-2; shares compounds with Mdm2 MdmX PPI; SaOS-2 full-length luciferase counterscreen, luminescence; inhibition, % at 8 µM; actives 77% (n = 6,200); AID 504607, 2011;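 active = mean inhibition at 8 µM reaching about 37%, which flags the compound as non-specific, limit read from the data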;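 note: p53-null SaOS-2 cells with luciferase driven by a doxycycline-inducible promoter; compound on cells about two nights before reading with doxycycline added after day one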
The depositor's hits bear a star. In the library only some 4.9% were active in any assay of this set; here they are far more common.

For CCCCc1nnc(NC(=O)C2CCN(c3ncnc4sc(C)c(C)c34)CC2)s1 the results were PP5 primary 1.5, Calb FLC 2.5, Mdm2 MdmX PPI -17.0, PP1 inh -2.7 and CSC inhib -7.1.
`CCN1C(=O)c2cccc3c(S(=O)(=O)N(C(C)=O)c4ccc(OC(C)=O)cc4)ccc1c23` gave Beta apoptosis 14.3, Mdm2 MdmX PPI 61.1*, CSC inhib 6.7 and Mdm2 MdmX conf 1.4.
For C#CCCCCCCC#CCN(C)C the results were Beta apoptosis -12.8, PP5 primary -1.9, Calb FLC -20.6, Mdm2 MdmX PPI 14.7, PP1 inh -4.5 and CSC inhib 5.2.
For COc1ccccc1N1CCN(C(=O)c2sc3nc(C)nc(N4CCN(c5ccccn5)CC4)c3c2C)CC1 the results were Beta apoptosis -3.0, PP5 primary 2.5, Calb FLC 1.7, Mdm2 MdmX PPI 75.8*, PP1 inh 1.9, CSC inhib 13.8, Mdm2 MdmX conf 71.0* and Full FLuc ctr 37.8*.
Screening CN(C)c1ccc(NC(=O)/C=C/c2c(Cl)cccc2Cl)cc1 returned Beta apoptosis 5.9, PP5 primary -1.8, Calb FLC 1.0, Mdm2 MdmX PPI 64.2*, PP1 inh 4.2, Mdm2 MdmX conf 69.1* and Full FLuc ctr 50.3*.
COc1cc(C#Cc2c(-c3cncn3C)n(C)c3ccc(Br)cc23)cc(OC)c1 was read as Beta apoptosis 3.5, Mdm2 MdmX PPI 75.0* and Mdm2 MdmX conf -3.2.
For O=C1COc2ccc(S(=O)(=O)N3CCCC3)cc2N1 the results were Beta apoptosis 0.4, PP5 primary 1.1, Calb FLC -2.0, Mdm2 MdmX PPI 9.7, PP1 inh 0.2 and CSC inhib -5.5.
For O=S(=O)(Nc1nc2ccccc2s1)c1cc(F)ccc1F the results were Beta apoptosis 2.3, PP5 primary 1.6, Calb FLC 33.0, Mdm2 MdmX PPI 6.5, PP1 inh -2.8 and CSC inhib 1.2.
Screening CCN1CCCC1CNC(=O)c1cc2c(-c3ccc(Cl)cc3)nn(C)c2s1 (stereo not drawn) returned PP5 primary 3.6, Calb FLC 3.5, Mdm2 MdmX PPI 65.0*, PP1 inh -1.8, CSC inhib 59.6 and Mdm2 MdmX conf 10.9.
Screening C=CC[C@]12C=C(OC)C(=O)C(OC)=C1O[C@@H](c1ccc3c(c1)OCO3)[C@H]2C returned Beta apoptosis -3.0, PP5 primary 2.4, Calb FLC 8.2, Mdm2 MdmX PPI 0.2, PP1 inh -2.3 and CSC inhib -10.5.
CCOc1cc(/C=N/NC(=O)C(N)=O)cc(Br)c1O was read as Beta apoptosis 3.2, PP5 primary 1.9, Calb FLC 8.4, Mdm2 MdmX PPI 12.4, PP1 inh -0.9 and CSC inhib -0.4.
CN(C)c1ccc(CNCCC(Cc2ccccc2)c2ccco2)cc1 (stereo not drawn) was read as Beta apoptosis 29.8, PP5 primary -0.5, Calb FLC -28.4, Mdm2 MdmX PPI 52.3*, PP1 inh 1.7, CSC inhib 13.5 and Mdm2 MdmX conf 30.0.
`Cc1cc(C)nc(Nc2cccc(Cl)c2)n1` gave Beta apoptosis -8.2, Calb FLC -2.5, Mdm2 MdmX PPI -12.1 and CSC inhib -21.6.
Screening CCOc1cc(/C=C2\CN(C)C/C(=C\c3ccc(O)c(OCC)c3)C2=O)ccc1O returned Beta apoptosis 1.0, PP5 primary 2.9, Calb FLC 36.6, Mdm2 MdmX PPI 100.3*, PP1 inh 5.0, CSC inhib 104.6*, Mdm2 MdmX conf 100.2* and Full FLuc ctr 14.1.
C=C[C@@H]1c2cccc(C)c2N(S(=O)(=O)c2ccc(C)cc2)[C@H](c2ccc(OC(C)=O)cc2)C1(C#N)C#N was read as Beta apoptosis 2.0, Mdm2 MdmX PPI 51.3*, CSC inhib 106.7* and Mdm2 MdmX conf -4.0.
Screening CC(=O)S[C@@H]1CC2=CC(=O)CC[C@]2(C)[C@H]2CC[C@@]3(C)[C@@H](CC[C@@]34CCC(=O)O4)[C@H]12 returned Beta apoptosis -3.3, PP5 primary -2.0, Mdm2 MdmX PPI 56.5*, PP1 inh -4.5, CSC inhib -1.8 and Mdm2 MdmX conf 35.5.
`CCOC(=O)c1c(NC(=O)c2ccc(S(=O)(=O)N3CCOCC3)cc2)sc2c1CCN(C)C2` gave Beta apoptosis -2.9, PP5 primary 5.1, Calb FLC -25.8, Mdm2 MdmX PPI 22.4, PP1 inh -0.5 and CSC inhib 19.7.
For CC(=O)Nc1ccc(S(=O)(=O)NCC2CCC(C(=O)N3CCCCC3)CC2)cc1 (stereo not drawn) the results were Beta apoptosis -2.5, PP5 primary -2.0, Calb FLC 1.2, Mdm2 MdmX PPI 10.6, PP1 inh -0.9 and CSC inhib 8.5.
`CC(C)n1c(O)c(/C=C2\C=NN=C2c2ccccc2)sc1=S` gave Beta apoptosis -9.4, PP5 primary 2.9, Calb FLC -6.9, Mdm2 MdmX PPI 61.5*, PP1 inh -0.2, CSC inhib 50.5, Mdm2 MdmX conf 43.1* and Full FLuc ctr 47.7*.
For CN(C)C(CNC(=O)c1cc2ccccc2o1)c1ccco1 (stereo not drawn) the results were Beta apoptosis 1.5, Mdm2 MdmX PPI 3.0 and CSC inhib -30.9.
For Cc1sc2ncnc(Sc3nnnn3-c3ccc(Cl)cc3)c2c1C the results were Beta apoptosis 2.7, PP5 primary 0.2, Calb FLC -5.5, Mdm2 MdmX PPI 100.6*, PP1 inh -0.2, CSC inhib 31.3, Mdm2 MdmX conf 79.0* and Full FLuc ctr 53.8*.
For Cn1c(SCC(=O)NCc2ccc(F)cc2)nc2c([nH]c3ccccc32)c1=O the results were Beta apoptosis -1.3, PP5 primary 2.6, Calb FLC -2.3, Mdm2 MdmX PPI 75.3*, PP1 inh 8.9, CSC inhib 5.9 and Mdm2 MdmX conf -8.3.
